Results filed as inconclusive are left out. Calls of active or inactive are those of the source. Unless noted, calls follow the shape of the dose curve; as a rule, active = well fitted curve in the direction sought with a large enough effect in the repeat runs; inconclusive = weak or mixed curves; inactive = no such curve, though single readings can be large; an effect the other way counts as inactive or inconclusive.
What was measured:
[1] = qHTS assay for small molecule agonists of the p53 signaling pathway (AID 651631; calls by dose curve; also: nearly all actives have a fitted effect of over 15% in size)
Method in brief: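 Quantitative high-throughput format: 4,000 p53RE-bla HCT-116 cells/well, 5 h pre-incubation, 16 h compound exposure at 37 °C, 2 h room-temperature substrate step, fluorescence intensity measured.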

[2] = qHTS assay for small molecules that induce genotoxicity in human embryonic kidney cells expressing luciferase-tagged ATAD5 (AID 651632); also: nearly all actives have a fitted effect of over 15% in size
Method in brief: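 DMSO vehicle served as the control. HEK293T reporter cells, 16 hr at 37C, then 30 min Amplite at room temperature; ATAD5 induction is measured as luciferase activity.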

[3] = qHTS assay for small molecule agonists of the p53 signaling pathway - cell viability (AID 651633; calls by dose curve;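 also: p53RE-bla HCT reporter cells with a stable beta-lactamase p53 reporter; series mostly up to about 83 µM; nearly all actives have a fitted effect of over 30% in size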)
Method in brief: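 Viability counter-read: CellTiter-Glo luminescence (30 min, room temperature) in the same p53RE-bla plates. These plates had been exposed to compounds for 16 h at 37 C.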

[4] = qHTS assay for small molecules that induce genotoxicity in human embryonic kidney cells expressing luciferase-tagged ATAD5 - cell viability (AID 651634; calls by dose curve; also: nearly all actives have a fitted effect of over 25% in size)
Method in brief: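 Here HEK293T cells with the ATAD5 luciferase reporter are incubated with test compounds for 15.5 hr, and cytotoxicity is then gauged by measuring protease activity in live cells using fluorescence.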

[5] = qHTS assay for small molecule disruptors of the mitochondrial membrane potential - cell viability (AID 720634; calls by dose curve;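 also: human HepG2 liver cancer cells; series mostly up to about 83 µM; nearly all actives have a fitted effect of over 20% in size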)
Method in brief: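 Viability of HepG2 cells is scored from ATP content by luminescence; cells are exposed to compound for 1 hr at 37 C and 5% CO2, then dosed with m-MPI dye before the CellTiter-Glo reagent.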

[6] = qHTS assay for small molecule disruptors of the mitochondrial membrane potential (AID 720635)
Method in brief: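 Mitochondrial membrane potential tracked with Mito-MPS dye, red aggregates (ex 540/em 590 nm) against green monomers (ex 490/em 535 nm). Compound treatment 1 hr at 37C, dye 30 min in HepG2.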

[7] = qHTS assay to test for compound auto fluorescence at 590 nm (red) in HepG2 cells (AID 720674)
Method in brief: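 We screened compounds on adherent HepG2 cells, incubating them for an hour at 37 C in 5% CO2 before reading emission at 590 nm under 540 nm excitation; values reflect equivalence to Rose Bengal sodium fluorescence.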

[8] = qHTS assay to test for compound auto fluorescence at 535 nm (green) in HepG2 cells (AID 720675)
[9] = qHTS assay to test for compound auto fluorescence at 460 nm (blue) in HEK293 cells (AID 720678)
Method in brief: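 Auto fluorescence in the blue band was quantified as triamterene equivalency. HEK293 cells were seeded at 2,000/well, dosed after a 4-5 hr attachment, and kept overnight at 37C before the 405/460 nm reading.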

[10] = qHTS assay to test for compound auto fluorescence at 535 nm (green) in HEK293 cells (AID 720680)
[11] = qHTS assay to test for compound auto fluorescence at 460 nm (blue) in HEK293 cell free culture (AID 720681)
Method in brief: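 Blue fluorescence (Ex 405/Em 460 nm, triamterene-equivalent) was read immediately after pin transfer of compound or DMSO into medium (DMEM, 10% FBS) without cells.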

[12] = qHTS assay to test for compound auto fluorescence at 535 nm (green) in HEK293 cell free culture (AID 720682)
Method in brief: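 Measurement is a direct plate read of green fluorescence (485 nm in, 535 nm out) after compound addition to serum-supplemented DMEM lacking cells, with fluorescein used to express intensities.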

[13] = qHTS assay to test for compound auto fluorescence at 590 nm (red) in HEK293 cell free culture (AID 720683)
Method in brief: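 Red-channel autofluorescence of compounds in culture medium (DMEM, 10% FBS), no cells, measured at 540/590 nm. Rose Bengal sodium is the reference fluorophore for equivalence.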

[14] = qHTS assay to test for compound auto fluorescence at 590 nm (red) in HepG2 cell free culture (AID 720684)
Method in brief: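 Cell-free; medium MEM + 10% FBS; compound or DMSO added by pintool; read Ex 540/Em 590 nm; Rose Bengal sodium as red reference fluorophore.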

[15] = qHTS assay to test for compound auto fluorescence at 460 nm (blue) in HepG2 cell free culture (AID 720685)
Method in brief: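 Cell-free plates of MEM plus 10% FBS received 23 nL compound or DMSO vehicle; blue-channel (405/460 nm) intensity scored against triamterene as reference fluorophore.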

[16] = qHTS assay to test for compound auto fluorescence at 535 nm (green) in HepG2 cell free culture (AID 720686)
[17] = qHTS assay to test for compound auto fluorescence at 460 nm (blue) in HepG2 cells (AID 720687)
Method in brief: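 Blue-channel autofluorescence (Ex/Em 405/460 nm, triamterene-equivalent) was measured after 1 hr compound exposure at 37 C, 5% CO2. Cells were HepG2, plated overnight at 37 C in MEM plus 10% FBS.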

[18] = qHTS assay to test for compound auto fluorescence at 590 nm (red) in HEK293 cells (AID 720679)
Method in brief: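 Autofluorescence equivalency to Rose Bengal sodium, 540/590nm, in HEK293 cells exposed overnight to 23 nL compound per well.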

[19] = target: Glucocorticoid receptor (Homo sapiens) (UniProt P04150); assay: qHTS assay to identify small molecule agonists of the glucocorticoid receptor (GR) signaling pathway (AID 720691; active = well fitted activation curve with a large enough effect in the signal ratio in the repeat runs, not every such curve was filed as active; the % refers to the signal ratio)
Method in brief: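 Compounds in DMSO, alongside positive controls, were added to GR-bla HeLa reporter cells and incubated 18 h at 37 C; GRE-driven beta-lactamase was detected by fluorescence after 2 h with FRET substrate at room temperature.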

[20] = target: Glucocorticoid receptor (Homo sapiens) (UniProt P04150); assay: qHTS assay to identify small molecule antagonists of the glucocorticoid receptor (GR) signaling pathway (AID 720692; active = well fitted inhibition curve with a large enough effect in the signal ratio in the repeat runs, not every such curve was filed as active; the % refers to the signal ratio)
Method in brief: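 In a 1536-well cell format, compounds were added 4 h after seeding GR-bla HeLa cells, together with dexamethasone at 5 nM final; reporter activity was measured by FRET-substrate fluorescence following 18 h at 37 C.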
% is scaled to controls: 0 for no effect and ±100 for the full control effect.

Sequence of Glucocorticoid receptor (Homo sapiens) (P04150 whole entry, looked up): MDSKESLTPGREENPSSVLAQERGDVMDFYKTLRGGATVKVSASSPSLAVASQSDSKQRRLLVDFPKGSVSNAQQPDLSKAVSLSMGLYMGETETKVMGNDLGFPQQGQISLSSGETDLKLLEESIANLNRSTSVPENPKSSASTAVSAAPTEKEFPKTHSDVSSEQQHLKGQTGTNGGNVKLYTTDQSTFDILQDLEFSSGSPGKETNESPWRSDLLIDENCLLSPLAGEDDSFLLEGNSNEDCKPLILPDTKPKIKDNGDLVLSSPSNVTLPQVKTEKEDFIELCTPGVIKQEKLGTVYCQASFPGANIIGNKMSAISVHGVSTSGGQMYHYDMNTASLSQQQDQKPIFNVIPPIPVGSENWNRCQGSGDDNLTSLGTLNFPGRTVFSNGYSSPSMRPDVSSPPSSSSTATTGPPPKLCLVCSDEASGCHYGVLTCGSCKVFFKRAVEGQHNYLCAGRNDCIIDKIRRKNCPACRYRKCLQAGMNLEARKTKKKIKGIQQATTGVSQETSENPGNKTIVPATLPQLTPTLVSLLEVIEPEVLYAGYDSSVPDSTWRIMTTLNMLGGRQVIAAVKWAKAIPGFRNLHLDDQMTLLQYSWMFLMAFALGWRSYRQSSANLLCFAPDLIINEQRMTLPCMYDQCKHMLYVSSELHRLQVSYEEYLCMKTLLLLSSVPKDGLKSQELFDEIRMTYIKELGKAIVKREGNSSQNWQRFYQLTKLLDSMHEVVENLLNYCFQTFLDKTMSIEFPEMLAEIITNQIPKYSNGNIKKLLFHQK

COc1cc(OC)cc(OC)c1
inactive: Potency [1] | Potency [2] | outcome [3] | outcome [4] | outcome [5] | Potency [6] | outcome [7] | outcome [8] | outcome [9] | outcome [10] | outcome [11] | outcome [12] | outcome [13] | outcome [14] | outcome [15] | outcome [16] | outcome [17]

O=S(=O)(O)CC(O)CCl (stereo unspecified)
inactive: Potency [1] | Potency [2] | outcome [3] | outcome [4] | outcome [5] | outcome [7] | outcome [8] | outcome [9] | outcome [18] | outcome [10] | outcome [11] | outcome [12] | outcome [13] | outcome [14] | outcome [15] | outcome [16] | outcome [17]

c1coc(Cn2cccc2)c1
inactive: Potency [1] | Potency [2] | outcome [3] | outcome [4] | outcome [5] | Potency [6] | outcome [7] | outcome [8] | outcome [9] | outcome [18] | outcome [10] | outcome [11] | outcome [12] | outcome [13] | outcome [14] | outcome [15] | outcome [16] | outcome [17] | Potency [19] | outcome [20]

Cc1nnc(C(=O)NC(C)(C)c2nc(C(=O)NCc3ccc(F)cc3)c(O)c(=O)n2C)o1
inactive: Potency [1] | Potency [2] | outcome [3] | outcome [4] | outcome [5] | Potency [6] | outcome [7] | outcome [8] | outcome [9] | outcome [18] | outcome [10] | outcome [12] | outcome [13] | outcome [14] | outcome [15] | outcome [16] | outcome [17] | Potency [19] | outcome [20]

N[C@H]1C(O)O[C@H](CO)[C@@H](O)[C@@H]1O (stereo partly specified)
inactive: Potency [1] | Potency [2] | outcome [3] | outcome [4] | outcome [5] | Potency [6] | outcome [7] | outcome [8] | outcome [9] | outcome [18] | outcome [10] | outcome [11] | outcome [12] | outcome [13] | outcome [14] | outcome [15] | outcome [16] | outcome [17]

C/C=C(\C)C(=O)OC/C=C(\C)CCC=C(C)C
inactive: Potency [1] | Potency [2] | outcome [3] | outcome [4] | outcome [5] | Potency [6] | outcome [7] | outcome [8] | outcome [9] | outcome [18] | outcome [10] | outcome [12] | outcome [13] | outcome [14] | outcome [15] | outcome [16] | outcome [17] | Potency [19] | outcome [20]

CC(C)(Sc1cc(C(C)(C)C)c(O)c(C(C)(C)C)c1)Sc1cc(C(C)(C)C)c(O)c(C(C)(C)C)c1
inactive: Potency [1] | Potency [2] | outcome [3] | outcome [4] | outcome [5] | Potency [6] | fluorescence, relative to Rose Bengal [7] 0.757% [at 18.6 µM] | fluorescence, % of fluorescein control [8] -0.143% [at 18.6 µM] | fluorescence, % of triamterene [9] -0.428% [at 18.6 µM] | fluorescence, % of fluorescein [10] 0.0112% [at 18.6 µM] | fluorescence, % of fluorescent control [11] -0.101% [at 18.6 µM] | activity change [12] 0.0049% [at 18.6 µM] | fluorescence, % of fluorescent control [13] -0.146% [at 18.6 µM] | fluorescence, % of Rose Bengal [14] -0.645% [at 18.6 µM] | fluorescence, % of fluorescent control [15] -0.0941% [at 18.6 µM] | fluorescence, % of fluorescein control [16] -0.106% [at 18.6 µM] | fluorescence, % of fluorescent control [17] 0.0012% [at 18.6 µM] | Potency [19]

CC/C=C\CCOC(=O)c1ccccc1
inactive: Potency [1] | Potency [2] | outcome [3] | outcome [4] | Potency [6] | outcome [7] | outcome [8] | outcome [9] | outcome [18] | outcome [10] | outcome [11] | outcome [12] | outcome [13] | outcome [14] | outcome [15] | outcome [16] | outcome [17] | Potency [19]

CCCCCCCCCCCCCCCCN(C)C
inactive: activation [1] -4.5% [at 8.3 µM] | activation [2] 2.36% [at 8.08 µM] | activity change, negative = cytotoxicity [3] 8.53% [at 8.08 µM] | activity, negative = cytotoxicity [4] -13.5% [at 8.08 µM] | fluorescence, relative to Rose Bengal [7] 0.017% [at 3.72 µM] | fluorescence, % of fluorescein control [8] -0.0084% [at 3.72 µM] | fluorescence, % of triamterene [9] -0.0322% [at 3.72 µM] | fluorescence, % of fluorescent control [18] -0.181% [at 3.72 µM] | fluorescence, % of fluorescein [10] 0.0696% [at 3.72 µM] | fluorescence, % of fluorescent control [11] -0.0334% [at 3.72 µM] | activity change [12] 0.0487% [at 3.72 µM] | fluorescence, % of fluorescent control [13] 0.0064% [at 3.72 µM] | fluorescence, % of Rose Bengal [14] -0.0248% [at 3.72 µM] | fluorescence, % of fluorescent control [15] -0.0345% [at 3.72 µM] | fluorescence, % of fluorescein control [16] 0.006% [at 3.72 µM] | fluorescence, % of fluorescent control [17] -0.0699% [at 3.72 µM] | activation [19] -0.164% [at 6.9 µM] | activity change, negative = inhibition [20] -19.5% [at 7.04 µM]

CCCCOCCCC
inactive: Potency [1] | Potency [2] | outcome [3] | outcome [4] | outcome [7] | outcome [8] | outcome [9] | outcome [18] | outcome [10] | outcome [11] | outcome [12] | outcome [13] | outcome [14] | outcome [15] | outcome [16] | outcome [17] | Potency [19] | outcome [20]

CCc1ncc(C)[nH]1
inactive: Potency [1] | Potency [2] | outcome [3] | outcome [4] | outcome [5] | outcome [7] | outcome [8] | outcome [9] | outcome [10] | outcome [12] | outcome [13] | outcome [14] | outcome [15] | outcome [16] | outcome [17] | Potency [19] | outcome [20]

CC(C)(C)OC=O
inactive: Potency [1] | Potency [2] | outcome [3] | outcome [4] | outcome [5] | outcome [7] | outcome [8] | outcome [9] | outcome [18] | outcome [10] | outcome [11] | outcome [12] | outcome [13] | outcome [14] | outcome [15] | outcome [16] | outcome [17] | Potency [19] | outcome [20]

CC(C)(C)C(=O)NCCCC(=O)O
inactive: Potency [1] | Potency [2] | outcome [3] | outcome [4] | outcome [7] | outcome [8] | outcome [9] | outcome [18] | outcome [10] | outcome [11] | outcome [12] | outcome [13] | outcome [14] | outcome [15] | outcome [16] | outcome [17]

CCCCC(CC)CCC(CC(C)C)OS(=O)(=O)O (stereo unspecified)
inactive: Potency [1] | Potency [2] | outcome [3] | outcome [4] | outcome [5] | outcome [7] | outcome [8] | outcome [9] | outcome [18] | outcome [10] | outcome [11] | outcome [12] | outcome [13] | outcome [14] | outcome [15] | outcome [16] | outcome [17]

Reference: PubChem BioAssay (Tox21)
